According to the supplement of paper PMC7057948, “A genome-wide approach for identification and characterisation of metabolite-inducible systems” (Nature Communications, 2020):

Test system: HpdA/P_H16_RS24175 L-tyrosine biosensor (pEH158)
Test: relative induction of RFP reporter vs primary effector (background-corrected); higher = stronger activation of the biosensor
Settings: inducer concentration 5 mM; 6 h; Cupriavidus necator H16; minimal medium + 0.4% gluconate
Protocol: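 C. necator H16 strains, each carrying one of 21 transcription factor/inducible promoter–mRFP biosensor plasmids, were grown in minimal medium in 96-well plates (robotic platform). Each was exposed to 46 structurally or metabolically related compounds at 5 mM at 30 °C. OD-normalised RFP fluorescence was read 6 h later and expressed as relative induction (%) = 100 × (FL compound − FL uninduced)/(FL primary inducer − FL uninduced); mean of n=4.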
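Also: RFP excited at 585 nm with emission read at 620 nm, culture medium blanks subtracted from fluorescence and absorbance prior to normalisation.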

SMILES	relative induction of RFP reporter [%]
O=C(O)c1cc(=O)c2ccccc2[nH]1 [kynurenate]	-0.151
NC(=O)CC[C@H](N)C(=O)O [L-glutamine]	-0.216
N[C@@H](Cc1c[nH]c2ccccc12)C(=O)O [L-tryptophan]	0.00902
O=C(O)CC(CC(=O)O)C(=O)O [tricarballylate]	-0.173
